In PubChem BioAssay AID504914 (The Scripps Research Institute Molecular Screening Center, 2011):
Some of the results follow. Unmarked numbers belong to inactive results. No rule for the calls is given here.

biological target: 5-hydroxytryptamine receptor 5A (Homo sapiens) (UniProt P47898); assay: HTR5A inverse agonists, counter-screen for OPRM1-OPRD1 inverse agonist project, cell-based, luminescence (AID 504914); conditions: HTR5A-expressing cells, inverse agonism, at 9.3 µM, hits give high values;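 also: 0% = cells with DMSO and 100% = no-cell wells with DMSO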
Sequence (P47898 whole entry, looked up): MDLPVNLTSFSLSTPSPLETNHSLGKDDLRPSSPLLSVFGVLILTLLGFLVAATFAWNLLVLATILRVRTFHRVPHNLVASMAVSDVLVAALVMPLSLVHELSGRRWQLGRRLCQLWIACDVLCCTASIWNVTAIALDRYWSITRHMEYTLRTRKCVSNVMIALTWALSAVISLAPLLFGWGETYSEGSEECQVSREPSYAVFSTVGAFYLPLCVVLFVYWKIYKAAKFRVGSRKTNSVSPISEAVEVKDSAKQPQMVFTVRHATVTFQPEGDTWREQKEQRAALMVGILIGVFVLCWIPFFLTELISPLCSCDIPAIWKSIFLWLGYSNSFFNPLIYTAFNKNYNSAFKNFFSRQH

Compared with `Cc1ccc(C(=O)CNc2ccc(F)cc2)cc1`, `Cc1ccc(NC2(C#N)C(=O)Nc3ccccc32)cc1` (stereo unspecified) is lower in inhibition: -0.52% for the first, -97.2% for the second.

Compared with `Cc1cccc2c1N(CC(=O)OC(C)C)C(=O)C2=O`, `CC(C)OC(=O)CN1C(=O)C(=O)c2ccccc21` is higher in inhibition: -14.5% for the first, 4.72% for the second.

Going from `O=C1C(=O)N(c2ccccc2)c2ccccc21` to `O=C1C(=O)N(CC2COc3ccccc3O2)c2ccccc21` (stereo unspecified), the inhibition falls from 19% to 12%.

First: COC(=O)Cc1c(-c2[nH]c3ccccc3c2CC(=O)OC)[nH]c2ccccc12
Second: Cc1cccc(C)c1NC(=O)C(Cl)C(=O)c1ccccc1 (stereo unspecified)
The inhibition of the first is higher: -66.2% for the first, -75.6% for the second.

First: CN(C)/C=C1/Nc2ccccc2C1=O
Second: CN(O)C(=S)c1ccccc1
The inhibition of the first is lower: 5.59% for the first, 26.7% for the second.

Going from `CSCCC(NC(=O)COc1ccccc1)C(=O)OCC(=O)c1cc2ccccc2o1` (stereo unspecified) to `CN(c1ccccc1)S(=O)(=O)c1ccc(NC(=O)COc2ccccc2)cc1`, the inhibition falls from 12% to -4.8%.

First: N#CC1=C(N)C(C#N)(C#N)[C@H](c2ccsc2)[C@H]2COCC=C12
Second: Oc1ccc(N=Nc2nccs2)c(O)c1
The inhibition of the first is lower: -8.6% for the first, 23.3% for the second.

Compared with `Cc1ccc2c(c1)C(O)(CC(=O)c1cccnc1)C(=O)N2` (stereo unspecified), `CCOC(=O)CN1C(=O)C(O)(CC(=O)c2ccccn2)c2ccccc21` (stereo unspecified) is higher in inhibition: 0% for the first, 10.2% for the second.

Going from `CCOc1ccc(NC(=O)c2cccc3c2C(=O)N(CC2CCCO2)C3)cc1` (stereo unspecified) to `Cc1cccc2c1N(CCOc1ccccc1)C(=O)C2=O`, the inhibition rises from -4.42% to 10.3%.

Compared with `COc1cc(NS(=O)(=O)c2ccc3ccccc3c2)c2ncccc2c1`, `O=[N+]([O-])/C=C/c1ccc2c(ccn2Cc2ccccc2)c1` is higher in inhibition: -111% for the first, -16.4% for the second.

Compared with `CCOC(=O)CN1C(=O)C(=O)c2cc(C)ccc21`, `C=CCn1c(N)c(C(=O)OCC(C)C)c2nc3ccccc3nc21` is lower in inhibition: 12.5% for the first, 10.8% for the second.

Compared with `O=C(CCl)NNc1cccc(Cl)n1`, `Cc1ccc(NNC(=O)c2cccs2)cc1Cl` is lower in inhibition: 8.61% for the first, -15% for the second.

First: Cc1cccc(N=Nc2c(O)[nH]c3ccc(F)cc23)c1
Second: CCCCC(=O)NNC(=S)NC(=O)C(c1ccccc1)c1ccccc1
The inhibition of the first is higher: 22.6% for the first, -76% for the second.
